The list is not random: actives were taken first. Their share in the collection is about 4%.
HIF-2a block – HIF-2a reporter inhibitors, primary screen, luminescence, 786-0 RCC cells. 786-0 RCC cells HIF-2a reporter, luciferase luminescence, overnight. inhibition, % at 18.8 µM. 0.72% of 360,000 active. AID 624352, 2012;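 active = inhibition of the luminescence signal of 40% or more relative to plate controls, in a single-dose primary screen at 18.75 µM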
TROY signal inh – inhibitors of TROY-driven NF-kB signaling, primary screen, Q293 LMP1-TROYcd cells, NF-kB luciferase, uHTS; 0.98% of 360,000 active; inhibition, % at 10 µM; Q293 LMP1-TROYcd NF-kB luciferase reporter, 4 h; AID 1347056, 2019;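 active = compounds whose plate-normalised and pattern-corrected inhibition of the luciferase reporter signal at the single screening dose is 50% or more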
TWEAK Fn14 block – inhibitors of TWEAK-Fn14 signaling, primary screen, luciferase reporter cells, uHTS; TWEAK-stimulated Fn14 reporter cells, luciferase luminescence, 8 h; inhibition, % at 10 µM; 2% of 360,000 active; AID 1159606, 2016; in the data active = inhibition above about 50%
MITF TRPM1 inh – inhibitors of MITF-dependent TRPM1 promoter reporter, primary screen, cell-based, SK-MEL-5, single point, luciferase; inhibition, % at 12.5 µM; 0.83% of 330,000 active; AID 488899, 2010; SK-MEL-5 TRPM1 promoter luciferase, 24 h;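 active = mean inhibition across replicates of 60% or more, whatever share of single replicates reaches that level; inconclusive = some that reach 60%, reason not given; inactive = mean inhibition across replicates below 60%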
LMP1 NFkB inh – EBV LMP1-driven NF-kappaB luciferase reporter inhibitors, primary screen, cell-based, luminescence, single point; AID 504558, 2011; LMP1-induced NF-kappaB luciferase reporter cells; 0.69% of 350,000 active; inhibition, % at 12.5 µM; in the data active = inhibition above about 41%; inconclusive = no clear call, values can overlap the other calls
Peg3 prom inh-1 – Peg3 promoter-driven luciferase inhibitors, primary screen, cell-based, HeLa, luciferase luminescence; HeLa PEG-Prom luciferase reporter, overnight; inhibition, % at 20 µM; 1.7% of 360,000 active; AID 588405, 2011;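 active = inhibition of at least 50% at 20 µM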
Peg3 prom inh-2 – Peg3 promoter reporter inhibitors, retest, confirmation, cell-based, HeLa, luciferase reporter, single concentration | shares compounds with Peg3 prom inh-1 | HeLa PEG-Prom luciferase reporter, luminescence, overnight | inhibition, % at 20 µM | 84% of 1,300 active;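 active = at 20 µM dose, 40% or more inhibition averaged across four replicates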
A number is an active result; . = inactive; ? = inconclusive; / = no result given; ! = not active in a repeat.

SMILES	HIF-2a block	TROY signal inh	TWEAK Fn14 block	MITF TRPM1 inh	LMP1 NFkB inh	Peg3 prom inh-1	Peg3 prom inh-2
CCc1ccccc1NC(=O)CN(C)C(=O)COC(=O)c1ccco1	.	.	.	.	.	.	/
O=C(N1CCN(c2ccccn2)CC1)C(Cl)(Cl)Cl	.	.	.	.	.	.	/
O=S(=O)(c1cccs1)N1CCN(CCOc2ccc(Cl)cc2)CC1	.	.	.	.	.	.	/
CCCCNC(=O)c1nc(-c2cccs2)oc1-c1ccc(Cl)cc1	.	/	/	/	/	/	/
CCCCn1c(N)c(N(CC(C)C)C(=O)c2cc(Br)c(Br)s2)c(=O)[nH]c1=O	.	.	.	.	.	81	41
COc1ccc(Oc2nc3c(c(=O)n(C)c(=O)n3C)n2C)cc1	.	.	.	.	.	.	/
COc1ccc(C(=O)OCC(=O)c2ccc(CNC(C)=O)s2)cc1	.	.	.	.	.	.	/
COc1ccc2c(c1)sc1nc(-c3ccccc3)cn12	78.4	84.0	102.7	90.8	79.6	85.1	73.9
CC1CCN(S(=O)(=O)c2ccc(NC(=O)CCN3C(=O)C4CC=CCC4C3=O)cc2)CC1 (stereo not drawn)	.	.	.	/	.	.	/
CC(=O)/C(=N\Nc1ccccc1)Sc1cccc2cccnc12	.	.	.	.	.	.	/
O=C(O)c1ccc(/C=C2/SC(=S)N(Cc3ccccc3)C2=O)cc1	.	.	.	.	.	.	/
COc1cc(/C=C/[N+](=O)[O-])ccc1OC(=O)/C=C/c1ccc(F)cc1	.	.	.	.	.	103	52
COC(=O)Nc1nnc(-c2ccncc2)s1	.	.	.	.	.	.	/
O=C1CN(C(=O)COc2ccc(Cl)c(Cl)c2)c2ccccc2N1	.	.	.	.	.	.	/
CCOC(=O)NC(=O)/C(C#N)=N\Nc1ccc(Cl)cc1	.	.	.	.	.	.	/
Cc1ccc(-c2cc3c(nn2)-c2ccccc2C3=O)cc1	.	75	96	78	65	76	67
COc1ccc(-c2sc3ccccc3c2C#Cc2cncn2C)cc1	.	.	.	.	.	52	.
O=C1NC(Cc2ccc(O)cc2)c2nc3ccc(F)cc3c(=O)n2-c2cc3ccccc3cc21 (stereo not drawn)	.	.	.	/	.	54.1	60.0
COc1cc(OC)cc(C(=O)Nc2ccccc2-c2nnn(CC(=O)Nc3cc(C)on3)n2)c1	.	.	.	.	.	71	.
O=C(Nc1ccc2oc(-c3ccncc3)nc2c1)c1ccc([N+](=O)[O-])o1	.	.	.	72	.	102	98
CCCCCCCCOC(=O)c1cc([N+](=O)[O-])c(Sc2ncnc3nc[nH]c23)c([N+](=O)[O-])c1	.	.	.	.	.	83	73
COc1ccc(C(NC(=O)c2cc(OC)ccc2OC)c2ccccc2)cc1 (stereo not drawn)	.	.	.	.	.	.	/
COc1ccc(-c2ccc3[nH]c4c(c3c2)CCN2C[C@@H]([C@H](C)O)[C@@H](N(C)C(=O)Nc3cc(Cl)cc(Cl)c3)C[C@@H]42)cc1	.	.	.	/	.	64	61
N=c1n(CCN2CCCCC2)c2ccccc2n1CC(O)c1ccc(Cl)c(Cl)c1 (stereo not drawn)	.	.	.	?	.	117	100
COc1ccc(CC(N)c2csc(Nc3cccc(OC)n3)n2)cc1 (stereo not drawn)	.	.	.	/	/	70	96
SMILES	HIF-2a block	TROY signal inh	TWEAK Fn14 block	MITF TRPM1 inh	LMP1 NFkB inh	Peg3 prom inh-1	Peg3 prom inh-2
COCCCNCCCOc1ccc(Cl)cc1C(C)(C)C	.	.	.	.	.	62	.
Cn1c(CCN2CCCCC2)nc2cc(NC(=O)COc3ccc(Cl)cc3)ccc21	.	.	.	.	.	.	/
O=C(Sc1cccc2cccnc12)c1ccccc1Br	.	.	101.2	84.9	.	59.3	46.7
CC(=O)c1cccc(NCC(=O)N2CCN(S(=O)(=O)c3ccccc3)CC2)c1	.	.	.	.	.	.	/
CN1CCC(NC(=O)c2cc(-c3cccc(Br)c3)nc3ccccc23)CC1	.	.	.	.	.	105	79
O=S1(=O)CC(N2CCN(c3ccccn3)CC2)CN1C1CCCCC1 (stereo not drawn)	.	.	.	/	/	.	/
C=CCNc1nc(Cl)nc(Nc2ccc([N+](=O)[O-])cc2)n1	.	.	.	.	.	.	/
Nc1ccc2nc(-c3ccc(N)c(Cl)c3)[nH]c2c1	.	.	.	.	.	.	/
CCc1ccc(N(CC(=O)N2CCOCC2)S(C)(=O)=O)cc1	.	.	.	.	.	.	/
COc1cccc(OCC(O)CNC(=O)c2oc3ccc(C)cc3c2C)c1 (stereo not drawn)	.	.	.	.	.	.	/
NC(Cc1ccc(F)cc1)c1csc(Nc2cc(Oc3ccccc3)ncn2)n1 (stereo not drawn)	.	.	.	/	/	79	83
O=C(Nc1ccc(N2CCCC2)c(Cl)c1)c1ccc([N+](=O)[O-])cc1	.	.	.	.	.	.	/
O=C(/C=C/c1ccccc1O)c1ccccc1	.	.	.	.	.	.	/
CCOC(=O)c1c(C)[nH]c(C(=O)N2CCC(C(=O)OCC)CC2)c1C	.	.	.	.	.	.	/
COc1cccc(-c2cccc(-c3nc(C(=O)NCc4ccc(Oc5ccccc5)cc4)cc4c3[C@H](CCO)N(S(=O)C(C)(C)C)C4)c2)c1 (stereo partly drawn)	.	.	.	/	/	73	.
Nc1ccc[n+](CC(=O)c2ccccc2)c1	.	.	.	.	.	.	/
CCC(c1ccc(O)c(O)c1)C(CC)c1ccc(O)c(O)c1 (stereo not drawn)	79	.	.	.	.	100	98
COc1ccc(S(=O)(=O)N2CCCC(C(=O)NCC3CCCO3)C2)cc1Cl (stereo not drawn)	.	.	.	.	.	.	/
CCN(CC)CCOc1ccc(/C(=C(/Cl)c2ccccc2)c2ccccc2)cc1	.	.	.	.	.	102!	96
CCCC[C@@H]1CC2=C(C(=O)OC(C)(C)O2)[C@@H](c2ccc(F)cc2)O1	.	.	.	/	/	/	/
Cc1c(C(=O)NCC2CCCO2)oc2ccc(S(=O)(=O)N3CCCCC3)cc12 (stereo not drawn)	.	.	.	.	.	.	/
CC(C)C(=O)NC(=S)Nc1ccccc1N1CCN(C(=O)c2ccccc2)CC1	.	.	.	.	.	58	40

Compound activity: PubChem, several laboratories
